Bioassay records: PubChem, The Scripps Research Institute Molecular Screening Center
TEAD-YAP inh: TEAD-YAP interaction inhibition, primary screen, TEAD-YAP interaction inhibitor project, luminescence, HEK-TIYL cells; AID 1259422, 2018; inhibition, % at 9.12 µM; 640,000 compounds, 1.4% hits; TEAD-Gal4/YAP UAS-luciferase luminescence; in the data active = inhibition above about 32%;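 also: 0% = median of test compound wells and 100% = reference inhibitor wells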
MITF primary: MITF inhibitors, primary screen, biochemical, AlphaScreen, human. Microphthalmia-associated transcription factor (Homo sapiens), O75030. AlphaScreen MITF homodimerization, bead proximity signal. inhibition, % at 2.6 µM. 650,000 compounds, 0.91% hits; in the data active = inhibition above about 50%;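 also: 0% = vehicle wells with protein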
GPR151 ag: activators of human GPR151, primary screen, cell-based, PathHunter beta-arrestin, luminescence; AID 1508602, 2020; activation, % at 11.2 µM; PathHunter beta-arrestin GPR151 cells; 650,000 compounds, 1% hits; G-protein coupled receptor 151 (Homo sapiens), Q8TDV0; in the data active = activation above about 4.9%;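 also: 0% = median of compound wells and 100% = cells with positive control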
Target sequence (Q8TDV0 whole entry, looked up): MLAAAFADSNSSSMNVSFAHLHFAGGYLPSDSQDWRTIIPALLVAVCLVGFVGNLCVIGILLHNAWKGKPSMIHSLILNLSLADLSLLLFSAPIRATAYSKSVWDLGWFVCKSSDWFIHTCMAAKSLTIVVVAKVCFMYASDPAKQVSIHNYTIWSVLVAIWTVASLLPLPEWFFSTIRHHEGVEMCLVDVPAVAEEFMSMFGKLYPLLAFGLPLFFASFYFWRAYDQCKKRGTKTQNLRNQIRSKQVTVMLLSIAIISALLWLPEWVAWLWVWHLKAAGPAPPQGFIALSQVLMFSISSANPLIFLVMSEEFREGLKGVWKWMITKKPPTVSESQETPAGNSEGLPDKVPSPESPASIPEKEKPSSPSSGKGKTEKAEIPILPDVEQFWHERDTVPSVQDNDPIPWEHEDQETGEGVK
FBW7 act: FBW7 E3 ligase activators, primary screen, biochemical, AlphaScreen, human | 650,000 compounds, 0.13% hits | AlphaScreen FBW7–phospho-cyclin E peptide binding, activator screen | AID 1259310, 2017 | normalized activity (activation), % at 26.1 µM | F-box/WD repeat-containing protein 7 (Homo sapiens), Q969H0; in the data active = normalized activity above about 1.9%;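 also: purified mutant Fbw7 with reduced substrate affinity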
* = called active by the depositor. Sampled rows, rich in hits. Any-hit rate of the full collection: about 3.5%.

SMILES	TEAD-YAP inh	MITF primary	GPR151 ag	FBW7 act
CCOc1cc(/C=N/n2cnnc2)cc(I)c1O	-2	65*	1	0
CC(C)n1cnc2c(NCc3nc4ccccc4[nH]3)nc(Nc3cccc(N(C)C)c3)nc21	43*	14	2	0
C=CCNc1ncnc2scc(-c3ccccc3)c12	38*	2	1	0
O=C1NC(=S)NC(=O)C1=CN1CCCc2ccccc21	14	31	0	2.5*
CC(=O)NCCN1C(=S)N(c2ccc(C)cc2)C(=O)C1CC(=O)Nc1ccccc1 (stereo unspecified)	7	10	1	0
N#Cc1sc(NC(=O)c2cccc(Br)c2)nc1Cl	64*	6	-9	0
O=C(CCCc1ccccc1)N1CCC2(CC1)CC2C(=O)N1CCN(c2ccccc2)CC1 (stereo unspecified)	6	-15	1	0
CC(=O)Oc1ccc(Br)cc1C(=O)O	9	23	-3	0
O=C(Cc1ccc([N+](=O)[O-])cc1)N/N=C/c1cccc(Br)c1	8	9	0	1
CC(C)(C)/C(=C\c1nc2ccccc2[nH]c1=O)NN	81*	3	-6	0
COc1ccc(-c2nc3ccccc3c(=O)n2NCc2cccc(Oc3ccccc3)c2)cc1	78*	0	0	0
CCOC(=O)C1(CCOC)CCN(C(=O)C2CCOC(C)(C)C2)CC1 (stereo unspecified)	6	-5	2	0
COc1ccc2cc3cc(C(=O)NC4CC4)sc3nc2c1	74*	-1	-5	0
COCCn1c(=S)[nH]c2cc(C(=O)NCc3ccc(OC)cc3)ccc2c1=O	3	-4	1	0
CCN1CCc2c(sc(NC(=O)c3ccc(S(=O)(=O)N(CC)CC)cc3)c2-c2nc3ccccc3s2)C1	-1	5	0	0
CCCNc1nc(Nc2ccccn2)nc2c1ncn2-c1ccsc1	62*	9	-1	0
COc1ccc(C(=O)/C=C/c2cccc(F)c2)cc1	-46	-3	1	-1
COCCCNc1nccn2c(-c3cccc(OC(F)(F)F)c3)cnc12	40*	20	1	-1
CCN(C1=C(Cl)C(=O)N(c2ccccc2)C1=O)c1ccccc1	6	7	0	0
COc1ccc(Cl)cc1S(=O)(=O)NC(C)c1ccccc1 (stereo unspecified)	-1	1	1	0
C=CCOC(=O)C1=C(C)OC(N)=C(C#N)C1c1cc2cc(C)ccc2[nH]c1=O (stereo unspecified)	59*	1	-1	0
CN1C(=O)/C(=C2\SC(=Nc3ccc(Br)cc3)NC2=O)c2ccccc21	-5	8	-1	0
O=C(N/N=C/c1ccc(Cl)cc1)c1c[nH]c2ccccc12	-11	17	0	1
OC[C@H]1O[C@@H](n2cnc3c(NCc4ccco4)ncnc32)[C@H](O)[C@@H]1O	74*	0	1	0
O=C(Cn1cnc2ccccc2c1=O)NCCC(=O)N1CCOCC1	-5	-20	0	0
SMILES	TEAD-YAP inh	MITF primary	GPR151 ag	FBW7 act
O=C(CCc1cccs1)NCC1CCC2(CCN(C(=O)c3ccc(F)cc3)CC2)O1 (stereo unspecified)	-2	-1	0	-1
Cc1ccc(C)c2[nH]c(=O)c(CCNS(=O)(=O)c3ccc([N+](=O)[O-])cc3)cc12	4	1	0	0
COc1cc(NC(=O)c2csc(-c3cccc(C(C)=O)c3)n2)cc(OC)c1OC	30	13	-1	0
COc1cc(/C=N/NC(=O)Cn2c(-c3nonc3N)nc3ccccc32)ccc1O	45*	6	0	0
Cc1cccc(Nc2nc3nonc3nc2Nc2ccccc2I)c1	87*	10	1	0
COc1ccccc1OCC(=O)NCc1ccc(Cl)cc1Cl	-13	5	-1	1
COC(=O)Cn1c(=O)c2c(nc3n(Cc4ccc(OC)cc4)c(C)c(C)n23)n(C)c1=O	2	0	-1	0
Cc1ccc(-c2cccc3cnc(Nc4cccc(C(=O)N5CCOCC5)c4)nc23)cn1	32*	40	-1	1
CCOC(=O)c1c(NC(=O)C2C3C=CC(C3)C2(C)C(=O)O)sc2c1CCCC2 (stereo unspecified)	40*	60*	2	-1
OC(CN1C2=NCCN2c2ccccc21)c1ccc2c(c1)OCO2 (stereo unspecified)	55*	0	0	0
COc1ccccc1C(=O)Nc1ccnn1C1CCN(Cc2cnc(SC)nc2)CC1	7	5	2	0
COc1ccc(-n2c(-c3cccc([N+](=O)[O-])c3)n[nH]c2=S)cc1	-2	2	1	0
Cc1nc(C)n(-c2ccc(Nc3ncc(Br)c(-c4cnn(C)c4)n3)cc2)n1	77*	8	0	0
CNC(=O)c1ccccc1Nc1cc(NC(=O)Cc2ccc3c(c2)OCO3)ncc1C(F)(F)F	75*	12	0	0
O=C(CSc1nnc(-c2cccnc2)n1-c1ccccc1Cl)Nc1nccs1	39*	5	-1	0
CNC(=O)C1=C(C)NC(=S)NC1c1ccc(Cl)cc1Cl (stereo unspecified)	-1	-15	1	0
O=C(N/N=C/c1cccnc1)c1ccc(Br)o1	-50	3	-1	0
Cc1ccccc1-n1c(SCC(=O)Nc2nccs2)nnc1-c1cccnc1	62*	3	1	0
Cc1ccc(NC(=O)CC2c3ccccc3Oc3ccccc32)nc1	52*	15	0	0
Cc1ccc(/C=N/NC(=O)C(=O)Nc2ccccc2OC(F)(F)C(F)F)cc1[N+](=O)[O-]	-17	-3	1	0
COc1ccccc1NC(=O)Cn1c(C)cc(=O)c2cccc(OC)c21	37*	-10	0	0
CC(=O)Nc1cccc(-c2cnc3c(Nc4ccc(O)cc4)nccn23)c1	4	-21	-6	0
O=C(NNC(=S)NCC1CCCO1)C(Sc1ccccc1)c1ccccc1 (stereo unspecified)	1	2	1	2.2*
CCCN(CCO)Cc1ccc(Cl)cc1Cl	6	-2	1	0
COc1cc(C(=O)Nc2ccc(N3CCCC3)c(Cl)c2)cc(OC)c1OC	42*	25	-1	0
Cc1cccc(Cc2cnc(NC(=O)COc3ccccc3C)s2)c1	54*	-2	1	0
COCCNc1cc(-c2ccc(F)cc2)nc(-c2ccccn2)n1	74*	13	-2	-1
